Measured values published in PubChem BioAssay AID1159580 (chemical genetic matrix, 2015).
Where “and” joins values, the source holds several entries; their conditions need not be identical. Equal values may be shown once. The whole screen tested about 5,500 compounds, of which about 2,000 (36%) were called active. Another 18% or so got no clear call; they are omitted. Cut-off read from the data, not from the text of the source: active = normalized growth mostly below about 0.91 (no sharp cut-off); inconclusive = no clear call, values can overlap the other calls; inactive = mostly above about 0.92. The list shows a part of the results.

Assay: chemical genetic growth profiling, strain panel (AID 1159580);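 note: tested at 20 µM; growth read once vehicle control cultures reached saturation at 30 °C; 1 = growth at the plate median or of vehicle wells; lower values mean less growth of the strain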
Settings: S. cerevisiae deletion strains, growth OD

Measured: normalized growth

CC1O[C@@H](Oc2c(-c3ccc(O)c(O)c3)oc3cc(O)cc(O)c3c2=O)[C@H](O)[C@H](O)[C@H]1O (some centres not stated)
inactive: locus YAL013W, strain DEP1, active compounds read low 1 | locus YAL021C, strain ccr4, active compounds read low 1 | locus YAL026C, strain drs2, active compounds read low 0.996 | locus YAL030W, strain snc1, active compounds read low 0.999 | locus YBL061C, strain skt5, active compounds read low 0.993 | locus YBR009C, strain hhf1, active compounds read low 0.99 | locus YBR021W, strain FUR4, active compounds read low 1.01 | locus YBR023C, strain chs3, active compounds read low 0.995 | locus YBR171W, strain sec66, active compounds read low 0.971 | locus YBR229C, strain ROT2, active compounds read low 1 | locus YBR231C, strain swc5, active compounds read low 0.985 | locus YBR279W, strain paf1, active compounds read low 0.995 | locus YCL011C, strain gbp2, active compounds read low 0.997 | locus YCL016C, strain dcc1, active compounds read low 0.993 | locus YCL029C, strain bik1, active compounds read low 0.978 | locus YCL061C, strain MRC1, active compounds read low 0.985 | locus YCL069W, strain vba3, active compounds read low 0.991 | locus YCR088W, strain abp1, active compounds read low 0.985 | locus YDL005C, strain med2, active compounds read low 0.979 | locus YDL035C, strain GPR1, active compounds read low 1 | locus YDL040C, strain nat1, active compounds read low 0.984 | locus YDL074C, strain BRE1, active compounds read low 0.965 | locus YDL101C, strain DUN1, active compounds read low 0.991 | locus YDL134C, strain PPH21, active compounds read low 1 | locus YDL185W, strain tfp1, active compounds read low 0.956 | locus YDL192W, strain arf1, active compounds read low 0.985 | locus YDR001C, strain nth1, active compounds read low 0.999 | locus YDR069C, strain doa4, active compounds read low 0.985 | locus YDR101C, strain arx1, active compounds read low 0.999 | locus YDR137W, strain rgp1, active compounds read low 1.01 | locus YDR150W, strain NUM1, active compounds read low 0.998 | locus YDR159W, strain sac3, active compounds read low 0.97 | locus YDR162C, strain NBP2, active compounds read low 1 | locus YDR195W, strain ref2 0.967 | locus YDR297W, strain sur2, active compounds read low 0.987 | locus YDR318W, strain mcm21, active compounds read low 0.986 | locus YDR334W, strain swr1, active compounds read low 0.995 | locus YDR335W, strain msn5, active compounds read low 1 | locus YDR388W, active compounds read low 0.994 | locus YDR392W, strain spt3, active compounds read low 0.98 | locus YDR502C, strain sam2, active compounds read low 1.01 | locus YEL003W, strain gim4, active compounds read low 0.994 | locus YEL037C, strain rad23, active compounds read low 0.997 | locus YEL061C, strain CIN8 (second series), active compounds read low 0.995 | locus YEL061C, strain CIN8, active compounds read low 0.996 | locus YER015W, strain faa2, active compounds read low 0.973 | locus YER016W, strain bim1, active compounds read low 0.994 | locus YER110C, active compounds read low 0.993 | locus YER111C, strain swi4, active compounds read low 0.997 | locus YER155C, strain BEM2 (second series), active compounds read low 0.982 | locus YER155C, strain BEM2, active compounds read low 0.995 | locus YER167W, strain BCK2, active compounds read low 0.999 | locus YFR010W, strain ubp6, active compounds read low 0.988 | locus YGL078C, strain dbp3, active compounds read low 0.992 | locus YGL086W, strain mad1, active compounds read low 1.03 | locus YGL167C, strain pmr1, active compounds read low 0.99 | locus YGL173C, strain kem1, active compounds read low 0.979 | locus YGL227W, strain vid30, active compounds read low 0.979 | locus YGL240W, strain doc1, active compounds read low 0.976 | locus YGL248W, strain PDE1, active compounds read low 1 | locus YGL253W, strain hxk2, active compounds read low 0.985 | locus YGR078C, strain PAC10, active compounds read low 0.98 | locus YGR135W, strain pre9, active compounds read low 0.989 | locus YGR229C, strain SMI1, active compounds read low 1 | locus YGR252W, strain gcn5, active compounds read low 1.18 | locus YHR013C, strain ard1, active compounds read low 0.982 | locus YHR027C, strain rpn1, active compounds read low 0.988 | locus YHR030C, strain SLT2, active compounds read low 0.997 and 0.954 | locus YHR079C, strain IRE1 (second series), active compounds read low 0.989 | locus YHR079C, strain IRE1, active compounds read low 0.962 | locus YHR094C, strain hxt1, active compounds read low 0.982 | locus YHR129C, strain ARP1, active compounds read low 0.987 | locus YHR142W, strain chs7, active compounds read low 0.995 | locus YHR200W, strain rpn10, active compounds read low 0.986 | locus YIL066C, strain RNR3, active compounds read low 1 | locus YIL073C, strain SPO22, active compounds read low 0.95 | locus YIL125W, strain kgd1, active compounds read low 0.987 | locus YIR030C, strain dcg1, active compounds read low 0.991 | locus YJL092W, strain hpr5, active compounds read low 0.985 | locus YJL095W, strain BCK1 (second series), active compounds read low 0.998 | locus YJL095W, strain BCK1, active compounds read low 0.952 and 0.984 | locus YJL115W, strain asf1, active compounds read low 0.991 | locus YJL129C, strain trk1, active compounds read low 1 | locus YJL134W, strain LCB3, active compounds read low 0.997 | locus YJL154C, strain vps35, active compounds read low 0.993 | locus YJL164C, strain tpk1, active compounds read low 0.984 | locus YJL166W, strain qcr8, active compounds read low 0.994 | locus YJL168C, strain set2, active compounds read low 0.996 | locus YJL187C, strain SWE1 (second series), active compounds read low 0.988 | locus YJL187C, strain SWE1, active compounds read low 0.989 | locus YJR043C, strain POL32, active compounds read low 0.987 | locus YJR066W, strain TOR1, active compounds read low 0.922
